Only some compounds are listed: those with a hit (about 3.6% of all), similar ones and a draw of the others.
KKLEB cytotox: CF airway cell cytotoxicity counter-screen; activity change (cytotoxicity), % at 5 µM; KKLEB CF airway cells viability, ATPlite luminescence, overnight; active compounds read low; cells stimulated with P. aeruginosa culture filtrate; AID 602141; 360,000 compounds, 0.36% hits;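 active means corrected activity change at or below -50% at 5 µM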
Mdm2 MdmX PPI: human Mdm2/MdmX binding inhibition. O15151+Q00987. SaOS-2 split-luciferase Mdm2/MdmX complementation, luminescence. inhibition, % at 8 µM. 330,000 compounds, 3% hits;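 active means inhibition of at least 50% at 8 µM in the primary screen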
Target sequence (O15151 whole entry, looked up): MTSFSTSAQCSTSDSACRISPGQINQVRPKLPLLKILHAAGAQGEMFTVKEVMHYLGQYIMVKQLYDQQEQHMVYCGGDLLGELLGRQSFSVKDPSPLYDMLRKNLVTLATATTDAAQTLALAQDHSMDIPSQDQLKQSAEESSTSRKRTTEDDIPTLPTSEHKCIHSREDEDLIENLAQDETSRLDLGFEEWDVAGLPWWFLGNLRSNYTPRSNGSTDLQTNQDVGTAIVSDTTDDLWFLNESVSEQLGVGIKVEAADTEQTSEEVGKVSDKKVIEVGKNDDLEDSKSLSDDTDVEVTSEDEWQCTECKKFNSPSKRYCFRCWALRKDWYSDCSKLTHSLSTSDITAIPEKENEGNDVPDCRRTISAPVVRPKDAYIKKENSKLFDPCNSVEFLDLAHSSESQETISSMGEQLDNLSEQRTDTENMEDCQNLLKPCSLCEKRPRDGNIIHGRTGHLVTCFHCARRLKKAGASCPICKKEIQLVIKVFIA
Target sequence (Q00987 whole entry, looked up): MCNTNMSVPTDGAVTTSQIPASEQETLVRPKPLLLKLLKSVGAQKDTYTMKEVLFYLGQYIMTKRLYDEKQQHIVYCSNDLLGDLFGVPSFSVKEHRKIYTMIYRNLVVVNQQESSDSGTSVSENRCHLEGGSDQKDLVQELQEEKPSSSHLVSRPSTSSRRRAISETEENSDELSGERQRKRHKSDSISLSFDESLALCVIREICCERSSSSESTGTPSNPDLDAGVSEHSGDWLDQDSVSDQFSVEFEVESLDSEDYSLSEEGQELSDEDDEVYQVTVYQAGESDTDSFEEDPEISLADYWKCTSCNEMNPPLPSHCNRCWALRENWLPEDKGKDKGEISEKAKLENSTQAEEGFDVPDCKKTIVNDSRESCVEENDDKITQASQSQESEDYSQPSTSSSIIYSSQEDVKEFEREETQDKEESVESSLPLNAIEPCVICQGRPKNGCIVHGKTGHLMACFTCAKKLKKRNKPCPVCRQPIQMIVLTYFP
HSP90 refold inh: inhibitors of HSP90 luciferase refolding in rabbit reticulocyte lysate. luciferase refolding luminescence, 3 h. inhibition, % at 5.6 µM. 290,000 compounds, 0.91% hits. AID 1789;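 active means inhibition above the screen-wide mean plus 3 SD, computed separately per campaign, cut at about 16% in these data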;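 further: inhibitors lower the luminescence because luciferase stays unfolded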
CF NFkB inh: cystic fibrosis NF-kB activation inhibition. KKLEB NF-kB-GFP reporter, PAF-induced, GFP fluorescence overnight. inhibition, % at 5 µM. 360,000 compounds, 0.86% hits. AID 588850;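 active means at least 50% inhibition at 5 µM, scaled per plate between neutral and stimulator controls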;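 further: PAF is a Pseudomonas aeruginosa culture filtrate used as stimulus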
LGR2 antag: inhibitors of bursicon-induced Drosophila LGR2 receptor cAMP signaling; HEK293 LGR2, CRE-luciferase, bursicon-stimulated, 4 h; inhibition, % at 9.99 µM; 380,000 compounds, 0.35% hits;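 active means drop in luminescence signal, shown as inhibition above about 50% in the replicate tests, limit read from the data, passing the limit was not always enough; inconclusive means probably only some replicates passing the limit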;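 further: agonist challenge used bursicon conditioned medium at about half maximal strength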
Peg3 prom inh: reduces Peg3 promoter-driven luciferase expression in HeLa | HeLa PEG-Prom luciferase reporter, luminescence, overnight | inhibition, % at 20 µM | 360,000 compounds, 1.7% hits | AID 588405;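 active means inhibition of at least 50% at 20 µM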
Mdm2 MdmX conf: human Mdm2/MdmX binding inhibition, confirmed; luminescent assay; inhibition, % at 8 µM; 10,000 compounds, 55% hits; shares compounds with Mdm2 MdmX PPI
Full FLuc ctr: full-length luciferase inhibition in Mdm2/MdmX counter-screen. shares compounds with Mdm2 MdmX PPI. SaOS-2 full-length luciferase counterscreen, luminescence. inhibition, % at 8 µM. 6,200 compounds, 77% hits. AID 504607;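 active means mean inhibition at 8 µM reaching about 37%, which flags the compound as non-specific, limit read from the data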;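 further: p53-null SaOS-2 cells with luciferase driven by a doxycycline-inducible promoter; compound on cells about two nights before reading with doxycycline added after day one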
CF NFkB conf: CF NF-kB inhibition confirmation, single concentration; KKLEB CF airway cells, PAF-induced NF-kB-GFP fluorescence, overnight; AID 602472; shares compounds with CF NFkB inh; 1,300 compounds, 64% hits; inhibition, % at 5 µM;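 further: stimulus PAF is a Pseudomonas aeruginosa filtrate and not platelet activating factor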
Hits are given with their value. Unless noted, no stated cut-off is given here; in the data, active means inhibition above about 40%; inactive means the rest.

Clc1nc(Nc2ccc(N3CCOCC3)cc2)c2ccccc2n1 was read as KKLEB cytotox inactive, Mdm2 MdmX PPI inactive, HSP90 refold inh inactive, CF NFkB inh inactive, LGR2 antag inactive and Peg3 prom inh inactive.
COc1ccc(S(=O)(=O)N[C@@H]2CC[C@H](CCNC(=O)CN3CCOCC3)O[C@@H]2CO)cc1 was read as LGR2 antag inactive.
`O=c1c(Cl)c(Cl)cnn1Cc1nnc(-c2ccccc2Br)o1` gave KKLEB cytotox inactive, Mdm2 MdmX PPI 100, HSP90 refold inh inactive, CF NFkB inh 84, LGR2 antag 103, Peg3 prom inh 106, Mdm2 MdmX conf 100, Full FLuc ctr 54 and CF NFkB conf 45.
For Oc1ccccc1C1CC(c2cccs2)=NC(c2ccc(Cl)cc2)N1 (stereo unspecified) the results were KKLEB cytotox inactive, Mdm2 MdmX PPI 85, HSP90 refold inh inactive, CF NFkB inh 65, LGR2 antag inactive, Peg3 prom inh inactive, Mdm2 MdmX conf 86, Full FLuc ctr inactive and CF NFkB conf inactive.
C[C@@H]1CCCCO[C@H](CN(C)C(=O)CCC(F)(F)F)[C@H](C)CN([C@H](C)CO)C(=O)c2cc(NS(=O)(=O)c3cccs3)ccc2O1 was read as LGR2 antag inactive.
CC(C)C(=O)Nc1ccc2c(c1)C(=O)N(C)[C@@H]1CC[C@H](CC(=O)NCC3CC3)O[C@H]1CO2 was read as LGR2 antag inactive.
For CN1C(=O)c2cc(NC(=O)C3CCCCC3)ccc2OC[C@H]2O[C@H](CC(=O)NC3CCCC3)CC[C@H]21 the results were LGR2 antag inactive.
c1ccc(-c2sc3ccccc3c2-c2ccc(OCCN3CCCC3)cc2)cc1 was read as KKLEB cytotox inactive, Mdm2 MdmX PPI 100, CF NFkB inh 52, LGR2 antag inactive, Peg3 prom inh 93, Mdm2 MdmX conf 46, Full FLuc ctr 58 and CF NFkB conf inactive.
Screening Cc1cc(Nc2ccc(Cl)cc2)nc(-c2ccccc2O)n1 returned KKLEB cytotox inactive, Mdm2 MdmX PPI inactive, HSP90 refold inh inactive, CF NFkB inh inactive, LGR2 antag inactive and Peg3 prom inh inactive.
`C=CC(=O)N1c2ccccc2Sc2ccc(NC(=O)OCC)cc21` gave KKLEB cytotox inactive, Mdm2 MdmX PPI 87, HSP90 refold inh inactive, CF NFkB inh 80, Peg3 prom inh 95, Mdm2 MdmX conf 41, Full FLuc ctr inactive and CF NFkB conf inactive.
`CN1CCN(CCC(=O)N2c3ccccc3Sc3ccc(Cl)cc32)CC1` gave KKLEB cytotox inactive, Mdm2 MdmX PPI inactive, HSP90 refold inh inactive, CF NFkB inh inactive, LGR2 antag inactive and Peg3 prom inh inactive.
Screening COc1cc(-c2nnc(NC(=O)CCS(=O)(=O)c3ccc(F)cc3)o2)cc(OC)c1OC returned KKLEB cytotox inactive, Mdm2 MdmX PPI 72, CF NFkB inh 54, LGR2 antag inactive, Peg3 prom inh inactive, Mdm2 MdmX conf 69, Full FLuc ctr 48 and CF NFkB conf inactive.
`O=C(CCCn1c(=O)[nH]c2ccccc2c1=O)N1CCN(c2ccccn2)CC1` gave KKLEB cytotox inactive, Mdm2 MdmX PPI inactive, HSP90 refold inh inactive, CF NFkB inh inactive, LGR2 antag inactive and Peg3 prom inh inactive.
Screening C[C@@H]1CN([C@H](C)CO)C(=O)c2cc(NC(=O)Nc3ccc(C(F)(F)F)cc3)ccc2O[C@H]1CN(C)S(=O)(=O)c1ccccc1 returned KKLEB cytotox inactive, Mdm2 MdmX PPI 74, CF NFkB inh 57, LGR2 antag inactive, Peg3 prom inh inactive, Mdm2 MdmX conf inactive and CF NFkB conf 57.
COc1ccc2c(c1)C1=NN(/C(C)=C/C(C)=O)C(c3ccc(F)cc3)C1CC2 (stereo unspecified) was read as KKLEB cytotox inactive, Mdm2 MdmX PPI inactive, HSP90 refold inh inactive, CF NFkB inh inactive, LGR2 antag inactive and Peg3 prom inh inactive.
`C[C@@H]1CN([C@@H](C)CO)C(=O)c2cc(NS(=O)(=O)c3ccccc3)ccc2O[C@H]1CN(C)C` gave LGR2 antag inactive.
For Cc1c([N+](=O)[O-])c2ccc(O)cc2n1-c1ccccc1 the results were KKLEB cytotox inactive, Mdm2 MdmX PPI 66, HSP90 refold inh inactive, CF NFkB inh 68, LGR2 antag inactive, Peg3 prom inh inactive, Mdm2 MdmX conf 65, Full FLuc ctr inactive and CF NFkB conf 78.
Screening O=C(CNC(=O)c1ccccc1)NCCc1ccc(O)c(O)c1 returned KKLEB cytotox inactive, Mdm2 MdmX PPI inactive, HSP90 refold inh inactive, CF NFkB inh inactive, LGR2 antag inactive and Peg3 prom inh inactive.
O=C(c1ccc(S(=O)(=O)c2cccc(Cl)c2)c([N+](=O)[O-])c1)N1CCN(c2ccccn2)CC1 was read as KKLEB cytotox inactive, Mdm2 MdmX PPI 73, HSP90 refold inh inactive, CF NFkB inh 86, LGR2 antag 59, Peg3 prom inh 53, Mdm2 MdmX conf 68, Full FLuc ctr 58 and CF NFkB conf inactive.
Screening COC(=O)N1C(=O)[C@@](c2ccccc2)(C(C)C)N1C(=O)OC returned KKLEB cytotox inactive, Mdm2 MdmX PPI 55, HSP90 refold inh inactive, CF NFkB inh 58, Peg3 prom inh inactive, Mdm2 MdmX conf inactive and CF NFkB conf 51.
For Cc1c(Cl)cccc1N=C1SCCN1C(=O)CN1C(=O)NC2(CCCC2)C1=O the results were KKLEB cytotox inactive, Mdm2 MdmX PPI 78, CF NFkB inh 53, LGR2 antag inactive, Peg3 prom inh inactive, Mdm2 MdmX conf 45, Full FLuc ctr 69 and CF NFkB conf 40.
For COc1ccc2nc(Nc3nc(CSc4nc5ccccc5[nH]4)cc(=O)[nH]3)nc(C)c2c1 the results were KKLEB cytotox inactive, Mdm2 MdmX PPI 65, HSP90 refold inh inactive, CF NFkB inh 103, LGR2 antag 87, Peg3 prom inh 98, Mdm2 MdmX conf 52, Full FLuc ctr 46 and CF NFkB conf 101.
Screening COc1cccc(-c2sc3ccccc3c2-c2ccc(OCCN3CCCC3)cc2)c1 returned KKLEB cytotox inactive, Mdm2 MdmX PPI 100, CF NFkB inh 54, LGR2 antag inactive, Peg3 prom inh 100, Mdm2 MdmX conf inactive and CF NFkB conf inactive.
`C=C[C@@H]1c2ccccc2N(S(=O)(=O)c2ccc(C)cc2)[C@H](c2ccc(OC(C)=O)cc2)C1(C#N)C#N` gave KKLEB cytotox inactive, Mdm2 MdmX PPI inactive, CF NFkB inh inactive and Peg3 prom inh inactive.
`COc1cc2cncc(Cc3ccc(Cl)cc3)c2cc1OC` gave KKLEB cytotox inactive, Mdm2 MdmX PPI 69, CF NFkB inh 72, Peg3 prom inh inactive, Mdm2 MdmX conf 65, Full FLuc ctr inactive and CF NFkB conf 87.

Screens (PubChem BioAssay)
